In experiment [1] the target is bovine Estrogen Receptor (ER), ESR1 (gene 407238) (UniProt P49884). The experiment is described as follows: NVS_NR_bER: NovaScreen (NVS) Nuclear Receptor Binding Assay for bovine Estrogen Receptor (ER) (AID 2283345).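 Note: actives lower the bound radioligand count which means they displace the ER ligand.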 An outline of the steps:
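Scintillation counting of displaced radioligand gave the readout; bovine uterine membrane extract supplied the receptor. Measured 18 h post-dose, normalized to DMSO baseline. Single 25 uM duplicate screen preceded concentration-response follow-up.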

For experiment [2], the target named is chimpanzee Androgen Receptor (AR), AR (gene 747460) (UniProt O97775). The experiment in a line: NVS_NR_cAR: NovaScreen (NVS) Nuclear Receptor Binding Assay for chimpanzee Androgen Receptor (AR) (AID 2283346).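 Note: a loss of bound radioligand signal versus DMSO counts as binding.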 An outline of the steps: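 Radioligand binding to chimpanzee AR expressed in Sf9/Sf21 cells, cell-free, measured 72 h after dosing by lysate-based scintillation counting. Loss of signal vs DMSO; initial duplicate screen at 25 uM, actives retested in concentration series.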
chimpanzee Androgen Receptor (AR), AR (gene 747460), sequence (O97775 whole entry, looked up): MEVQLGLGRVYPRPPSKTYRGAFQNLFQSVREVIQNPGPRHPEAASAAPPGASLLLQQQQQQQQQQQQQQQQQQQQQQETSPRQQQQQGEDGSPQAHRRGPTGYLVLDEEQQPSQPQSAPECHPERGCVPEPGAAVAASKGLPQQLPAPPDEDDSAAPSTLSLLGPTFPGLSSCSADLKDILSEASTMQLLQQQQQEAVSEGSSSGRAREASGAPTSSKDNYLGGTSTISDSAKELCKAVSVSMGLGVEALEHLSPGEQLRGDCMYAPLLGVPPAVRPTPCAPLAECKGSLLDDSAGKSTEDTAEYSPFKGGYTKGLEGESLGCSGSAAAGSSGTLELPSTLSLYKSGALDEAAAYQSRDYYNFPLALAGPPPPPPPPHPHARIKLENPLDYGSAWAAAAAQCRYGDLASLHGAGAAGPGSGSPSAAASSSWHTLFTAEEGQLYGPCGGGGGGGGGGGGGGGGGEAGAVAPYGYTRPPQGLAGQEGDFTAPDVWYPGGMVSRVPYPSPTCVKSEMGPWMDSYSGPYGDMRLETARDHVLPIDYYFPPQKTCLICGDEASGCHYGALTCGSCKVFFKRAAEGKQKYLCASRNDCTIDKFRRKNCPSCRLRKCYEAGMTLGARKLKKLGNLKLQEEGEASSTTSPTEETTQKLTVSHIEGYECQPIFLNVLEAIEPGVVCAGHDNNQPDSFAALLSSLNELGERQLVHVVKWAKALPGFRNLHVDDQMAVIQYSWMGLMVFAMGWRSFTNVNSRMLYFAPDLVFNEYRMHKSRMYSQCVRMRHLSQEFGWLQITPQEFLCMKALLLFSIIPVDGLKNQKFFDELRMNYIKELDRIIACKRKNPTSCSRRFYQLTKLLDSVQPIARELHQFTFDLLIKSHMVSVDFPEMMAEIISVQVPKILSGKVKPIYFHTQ

For experiment [3], the target named is Estrogen receptor (Homo sapiens) (UniProt P03372). The experiment in a line: NVS_NR_hER: NovaScreen (NVS) Nuclear Receptor Binding Assay for human Estrogen Receptor (ER) (AID 2283348). An outline of the steps: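 Radioligand competitive displacement binding to estrogen receptor from MCF7 extract, cell-free; 18 h after dosing, scintillation read-out. Primary screen in duplicate at 25 uM; actives followed up in concentration series; loss of signal vs DMSO.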
Estrogen receptor (Homo sapiens), sequence (P03372 whole entry, looked up, the tested form may be a part): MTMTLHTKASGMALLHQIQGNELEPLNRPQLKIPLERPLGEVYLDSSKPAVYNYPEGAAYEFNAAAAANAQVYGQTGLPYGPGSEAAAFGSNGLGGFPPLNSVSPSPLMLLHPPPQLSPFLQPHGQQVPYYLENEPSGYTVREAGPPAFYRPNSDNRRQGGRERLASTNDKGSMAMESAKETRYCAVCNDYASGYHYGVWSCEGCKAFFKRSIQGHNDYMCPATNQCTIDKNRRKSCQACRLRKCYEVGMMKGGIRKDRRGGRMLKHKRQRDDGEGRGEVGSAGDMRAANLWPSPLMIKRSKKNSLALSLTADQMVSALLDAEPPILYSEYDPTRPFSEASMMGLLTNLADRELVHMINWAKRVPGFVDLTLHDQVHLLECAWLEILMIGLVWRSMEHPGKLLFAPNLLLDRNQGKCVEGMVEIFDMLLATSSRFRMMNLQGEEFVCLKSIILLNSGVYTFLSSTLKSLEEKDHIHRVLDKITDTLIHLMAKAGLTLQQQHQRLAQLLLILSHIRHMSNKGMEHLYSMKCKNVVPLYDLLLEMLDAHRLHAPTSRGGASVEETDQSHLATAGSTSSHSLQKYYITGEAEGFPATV

Experiment [4] addresses rat Thyrotropin Releasing Hormone Receptor (TRH), Trhr (gene 25570) (UniProt Q01717). The experiment in a line: NVS_GPCR_rTRH: NovaScreen (NVS) G Protein-Coupled Receptor Assay for rat Thyrotropin Releasing Hormone Receptor (TRH) (AID 2283329).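 Note: hit means lower bound tracer signal versus DMSO baseline.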 An outline of the steps: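 Rat forebrain membrane prep, radioligand displacement, filter scintillation readout at 4 h. Single conc 25 uM, duplicate; actives retested as concentration series. DMSO = negative control/baseline.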

Experiment [5] addresses human Peripheral-type Benzodiazepine Receptor (PBR), TSPO (gene 706) (UniProt P30536). The experiment in a line: NVS_MP_hPBR: NovaScreen (NVS) Membrane Protein Assay for human Peripheral-type Benzodiazepine Receptor (PBR) (AID 2283331).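 Note: hits reduce radioligand binding relative to DMSO baseline.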 An outline of the steps: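 Radioligand displacement on human colonic cell membranes, 1 h incubation; bound radioactivity by filtration and scintillation counting. Primary screen in duplicate at 25 uM single concentration, actives followed up in concentration series; loss of binding versus DMSO.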

Experiment [6] deals with rat Peripheral-type Benzodiazepine Receptor (PBR), Tspo (gene 24230) (UniProt P16257). The experiment is described as follows: NVS_MP_rPBR: NovaScreen (NVS) Membrane Protein Assay for rat Peripheral-type Benzodiazepine Receptor (PBR) (AID 2283335). An outline of the steps:
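Rat kidney membranes; radioligand binding with displacement, filter-based scintillation counting, 1 h incubation. Primary screen in duplicate at 25 uM, actives followed in concentration series; loss of binding vs DMSO.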

Experiment [7] has as its target Estrogen receptor (Homo sapiens) (UniProt P03372). The experiment in a line: OT_ER_ERaERa_1440: Odyssey Thera (OT) 24-hour HEK293T Protein-Complementation Assay for Estrogen Receptor-alpha/-alpha Homodimer (AID 2283349).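 Note: hits raise fluorescence above DMSO for agonists and antagonists alike.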 In outline: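 HEK293T cells stably expressing the human ER alpha ligand-binding domain (aa 310-547) as a homodimer PCA were dosed for 24 hours. Fluorescence intensity was read by laser scanning cytometry, and gain of signal was fitted relative to DMSO vehicle.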

For experiment [8], the target named is rat Gamma-Aminobutyric Acid Type A Receptor, Non-Selective (GABAR-NonSelective), Gabra1 (gene 29705) (UniProt P62813). The experiment is described as follows: NVS_LGIC_rGABAR_NonSelective: NovaScreen (NVS) Ligand-Gated Ion Channel Assay for rat Gamma-Aminobutyric Acid Type A Receptor, Non-Selective (GABAR-NonSelective) (AID 2283326). In outline: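 Radioligand displacement on rat whole-brain extract, 1 h, filter scintillation readout; signal loss fitted versus DMSO. Primary screen in duplicate at 25 uM; hits (e.g. ≥30% inhibition) retested in concentration-response up to 50 uM.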
rat Gamma-Aminobutyric Acid Type A Receptor, Non-Selective (GABAR-NonSelective), Gabra1 (gene 29705), sequence (P62813 whole entry, looked up): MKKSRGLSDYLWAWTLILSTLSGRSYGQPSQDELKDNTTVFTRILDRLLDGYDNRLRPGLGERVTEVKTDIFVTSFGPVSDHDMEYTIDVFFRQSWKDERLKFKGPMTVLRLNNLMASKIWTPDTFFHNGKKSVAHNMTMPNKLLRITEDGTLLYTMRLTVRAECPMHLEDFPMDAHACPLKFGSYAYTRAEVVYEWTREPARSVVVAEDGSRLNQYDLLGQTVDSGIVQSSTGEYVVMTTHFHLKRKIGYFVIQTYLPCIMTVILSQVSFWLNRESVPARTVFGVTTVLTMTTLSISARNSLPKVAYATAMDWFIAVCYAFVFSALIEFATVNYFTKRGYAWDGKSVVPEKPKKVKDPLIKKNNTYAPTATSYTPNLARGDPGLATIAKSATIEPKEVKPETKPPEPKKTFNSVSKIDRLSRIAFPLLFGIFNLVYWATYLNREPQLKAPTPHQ

Results filed as inconclusive are left out. More than one record can exist for a structure, and the calls need not agree. Calls of active or inactive are those of the source. Rule for the calls: active = hit-call score of the fitted dose curve at least 0.9, where 1 is the maximum; inconclusive = response in the unintended direction; inactive = score below 0.9.

In general, AC50 refers to the concentration at which the activity in the assay is half-maximal.

rat Thyrotropin Releasing Hormone Receptor (TRH), Trhr (gene 25570), sequence (Q01717 whole entry, looked up): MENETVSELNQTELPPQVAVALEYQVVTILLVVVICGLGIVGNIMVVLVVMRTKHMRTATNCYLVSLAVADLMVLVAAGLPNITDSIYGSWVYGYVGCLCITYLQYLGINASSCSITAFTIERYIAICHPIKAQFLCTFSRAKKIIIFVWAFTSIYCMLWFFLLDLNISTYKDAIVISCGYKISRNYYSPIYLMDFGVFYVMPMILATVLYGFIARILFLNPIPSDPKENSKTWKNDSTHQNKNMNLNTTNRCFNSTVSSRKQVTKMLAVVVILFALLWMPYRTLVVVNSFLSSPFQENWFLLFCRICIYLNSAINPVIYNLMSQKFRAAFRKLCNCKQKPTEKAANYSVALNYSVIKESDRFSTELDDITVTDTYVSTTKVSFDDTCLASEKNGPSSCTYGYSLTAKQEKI
bovine Estrogen Receptor (ER), ESR1 (gene 407238), sequence (P49884 whole entry, looked up): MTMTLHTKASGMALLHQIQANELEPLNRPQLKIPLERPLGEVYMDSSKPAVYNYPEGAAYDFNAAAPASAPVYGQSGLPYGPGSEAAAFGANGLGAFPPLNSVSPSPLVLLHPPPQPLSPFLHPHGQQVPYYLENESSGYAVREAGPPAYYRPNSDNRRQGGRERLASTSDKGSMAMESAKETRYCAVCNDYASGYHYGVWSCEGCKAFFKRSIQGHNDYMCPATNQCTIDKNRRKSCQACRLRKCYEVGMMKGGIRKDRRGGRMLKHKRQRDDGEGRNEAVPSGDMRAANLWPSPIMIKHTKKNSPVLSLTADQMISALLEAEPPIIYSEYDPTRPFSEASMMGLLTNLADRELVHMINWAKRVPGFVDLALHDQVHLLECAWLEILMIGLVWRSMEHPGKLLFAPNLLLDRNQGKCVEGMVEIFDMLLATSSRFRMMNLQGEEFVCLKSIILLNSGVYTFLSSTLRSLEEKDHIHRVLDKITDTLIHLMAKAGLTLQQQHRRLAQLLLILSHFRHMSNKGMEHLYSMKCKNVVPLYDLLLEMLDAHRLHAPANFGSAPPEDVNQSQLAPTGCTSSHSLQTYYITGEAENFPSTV
human Peripheral-type Benzodiazepine Receptor (PBR), TSPO (gene 706), sequence (P30536 whole entry, looked up): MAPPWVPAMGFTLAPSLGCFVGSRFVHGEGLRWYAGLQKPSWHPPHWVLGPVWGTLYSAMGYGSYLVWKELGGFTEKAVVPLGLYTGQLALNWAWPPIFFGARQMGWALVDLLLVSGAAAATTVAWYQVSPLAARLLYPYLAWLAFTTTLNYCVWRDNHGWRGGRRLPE
rat Peripheral-type Benzodiazepine Receptor (PBR), Tspo (gene 24230), sequence (P16257 whole entry, looked up): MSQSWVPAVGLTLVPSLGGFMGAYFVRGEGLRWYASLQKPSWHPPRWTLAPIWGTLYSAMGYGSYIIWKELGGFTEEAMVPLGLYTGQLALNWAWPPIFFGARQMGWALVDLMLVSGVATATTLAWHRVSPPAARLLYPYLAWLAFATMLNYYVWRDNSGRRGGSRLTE

Take `C#C[C@]1(O)CC[C@H]2[C@@H]3CCC4=Cc5oncc5C[C@]4(C)[C@H]3CC[C@@]21C`: the compound was classed as inactive in experiment [1], in experiment [2] and in experiment [3]. Also, in experiment [3], the AC50 was 11.5 µM (active).

With `C=CCOc1nc(OCC=C)nc(OCC=C)n1`, the compound was classed as inactive in experiment [4]. Moreover, the values for the AC50 in experiment [5] and in experiment [6] were 14.3 µM (active) and 6.87 µM (active), respectively.

`CNCCCC12CCC(c3ccccc31)c1ccccc12`: the result in experiment [1] and in experiment [3] was inactive.

For `CCCCCCCCCCCCN`, the compound was classed as inactive in experiment [4].

For `CC1=CC(=O)NS(=O)(=O)O1`, in experiment [4], the compound was classed as inactive.

With `O=Nc1ccc(Nc2ccccc2)cc1`, the outcome in experiment [1], in experiment [2], in experiment [3] and in experiment [7] was inactive.

Turning to `CC1(C)[C@@H]2CC[C@@]1(C)[C@H](O)C2`, the result in experiment [4] was inactive.

For the compound `NCCCN1CCOCC1`, the result in experiment [4] and in experiment [7] was inactive.

On to `CC(=O)[C@H]1CC[C@H]2[C@@H]3CC=C4C[C@@H](O)CC[C@]4(C)[C@H]3CC[C@]12C`, for which the call in experiment [1] and in experiment [3] was inactive.

For `O=C(O)c1ccc(C(=O)O)cc1`, in experiment [4], the result was inactive.

With `CC(C)C[C@H]1C(=O)N2CCC[C@H]2[C@]2(O)O[C@](NC(=O)[C@@H]3C=C4c5cccc6[nH]c(Br)c(c56)C[C@H]4N(C)C3)(C(C)C)C(=O)N12`, in experiment [4], the outcome was inactive. Moreover, the AC50 in experiment [2] was 1.05 µM (active).

Regarding `CCCc1c(OCCCOc2ccc(OCC(=O)O)cc2)ccc(C(C)=O)c1O`, in experiment [1], the compound was called inactive.

Take `C[Si](O[Si](C)(C)C)O[Si](C)(C)C`: the compound was called inactive in experiment [4].

Regarding `O=C(O)c1ccc([N+](=O)[O-])cc1`, the AC50 in experiment [8] is 4.02 µM (active).

As to `CCN(CC)c1ccc2c(-c3ccccc3C(=O)O)c3ccc(=[N+](CC)CC)cc-3oc2c1`, in experiment [4], the outcome was inactive. In addition, the AC50 in experiment [5] is 16.8 µM (active); in experiment [6] it was 13.2 µM (active); in experiment [7] it was 12.2 µM (active).

On to `CCCCCCCCCCCCCCCCCC(=O)OCC(CC)CCCC` (stereo unspecified), for which the outcome in experiment [6] was inactive.

For `NNc1nc(-c2ccc(N)cc2)cs1`, the compound was classed as inactive in experiment [1] and in experiment [3].

With `O=C(Oc1ccccc1)c1ccc(O)cc1`, the AC50 in experiment [5] is 9.99 µM (active); in experiment [6], 4.86 µM (active). Also, the result in experiment [2] was inactive.

`OCCOCCOCCOCCO`: the compound was called inactive in experiment [4], in experiment [2] and in experiment [7].

With `CC(=O)C=CC1=C(C)CCCC1(C)C`, the compound was classed as inactive in experiment [7].

With `Cc1cc(C2(c3cc(C)c(O)cc3C)OS(=O)(=O)c3ccccc32)c(C)cc1O`, the AC50 is 10.6 µM (active) in experiment [1] and 5.05 µM (active) in experiment [3].

Take `O=C(COc1ccc(Cl)cc1)N1CCN(Cc2ccc3c(c2)OCO3)CC1`: in experiment [3], the call was inactive.

Turning to `CCCCCCCCCCCCCC(=O)O`, the call in experiment [7] was inactive.

As to `c1ccc(CCCc2ccccn2)cc1`, the outcome in experiment [7] was inactive.

As to `O=C1c2ccccc2C(=O)N1SC1CCCCC1`, the compound was called inactive in experiment [3] and in experiment [7].

Regarding `CC(C)C(C)(C)C(C)(C)C(C)(C)S`, the outcome in experiment [1] and in experiment [3] was inactive.

Take `CC(=O)OCCOC(C)=O`: the compound was called inactive in experiment [7].

Take `CC(=O)O[C@]1(C(C)=O)CC[C@H]2[C@@H]3C[C@H](C)C4=CC(=O)CC[C@]4(C)[C@H]3CC[C@@]21C`: the AC50 in experiment [2] was 0.422 µM (active).

On to `O=C(O)CCSCCC(=O)O`, for which the result in experiment [1] and in experiment [3] was inactive.

Turning to `CC(C)(C)C(=O)c1ccccc1`, the compound was called inactive in experiment [1] and in experiment [7].

Regarding `NC(=O)Nc1ccc(Cl)cc1`, the compound was classed as inactive in experiment [1] and in experiment [7].

With `CCC/C=C/C=O`, the outcome in experiment [7] was inactive.

Take `Cc1ccc(C(C)C)cc1O`: the AC50 in experiment [2] was 10.6 µM (active).

`O=c1[nH]nnc2ccccc12`: the compound was called inactive in experiment [2].

Turning to `CC(C)(N)CO`, the compound was called inactive in experiment [7].

As to `c1cc(C(c2ccc(OCC3CO3)cc2)c2ccc(OCC3CO3)cc2)ccc1OCC1CO1` (stereo unspecified), the result in experiment [1] and in experiment [3] was inactive.

For the compound `CC1=CCC2C(C1)C2(C)C` (stereo unspecified), the result in experiment [1] and in experiment [3] was inactive.

On to `CCCC(=O)c1cc(O)c(O)cc1O`, for which the AC50 in experiment [3] is 7.55 µM (active).

Consider `Clc1ccc2c(c1)C(N1CCNCC1)=Nc1ccccc1O2`, for which, in experiment [3], the compound was called inactive.

Turning to `COC(=O)C1=C(C)NC(C)=C(C(=O)OCCN(C)Cc2ccccc2)C1c1cccc([N+](=O)[O-])c1` (stereo unspecified), in experiment [3], the AC50 is 9.13 µM (active).

`Cc1ccc(S)cc1`: the compound was called inactive in experiment [7].

In the case of `O=C1C(c2[nH]c3ccc(S(=O)(=O)O)cc3c2O)=Nc2ccc(S(=O)(=O)O)cc21`, the compound was classed as inactive in experiment [2].

Take `CCCCc1ccc(N)cc1`: the result in experiment [7] was inactive.

As for `CC(=O)OCCC(C)CC(C)(C)C` (stereo unspecified), the outcome in experiment [7] was inactive.

Regarding `C=CC(C)(O)CCC=C(C)CCC=C(C)C` (stereo unspecified), in experiment [2], the outcome was inactive.

With `CC(C)=CCCC(C)=CCCC(C)=CCO`, the call in experiment [2] was inactive.

`CCN(CC)c1ccc(C(=C2C=CC(=[N+](CC)CC)C=C2)c2ccc(S(=O)(=O)O)cc2S(=O)(=O)[O-])cc1`: in experiment [2], the outcome was inactive.

For the compound `CCCCCCCCCCCCCCCC(=O)OC[C@H](O)[C@H]1OC(=O)C(O)=C1O`, the result in experiment [2] and in experiment [7] was inactive.

Turning to `CC(C)c1cccc(O)c1`, the compound was called inactive in experiment [1], in experiment [3] and in experiment [7].

As for `CCCCCCCCC`, in experiment [7], the call was inactive.

The record behind these values is PubChem BioAssay (EPA / NIEHS).
